# Source: PubChem BioAssay (NCI)
# The panel holds about 79,000 compounds, 15% with a hit somewhere; the sample as a whole holds those more often. Values without a mark were called inactive. Activity calls are given as the source filed them. Cut-off read from the data, not from the text of the source: active = growth inhibition above about 70%; inactive = the rest.
# How the values were obtained:
# [1] = NCI Yeast Anticancer Drug Screen. Data for the rad52 strain (AID 147);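 note: 0% = growth of vehicle-treated control cultures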; conditions: S. cerevisiae rad52 mutant growth inhibition, active compounds read high
# Summary of the method: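 Here a repair-compromised yeast strain receives each compound; its growth is then quantified and normalised to vehicle-only controls.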
# [2] = NCI Yeast Anticancer Drug Screen. Data for the wt1 strain (AID 149);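 note: 0% = growth of vehicle-treated wt1 cultures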; conditions: S. cerevisiae wt1 strain (SPY 50644) growth inhibition, active compounds read high
# Summary of the method: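 Measured: growth of wt1 yeast under compound versus vehicle treatment, reported as inhibition.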
# [3] = NCI Yeast Anticancer Drug Screen. Data for the mgt1 strain (AID 153); conditions: S. cerevisiae mgt1 mutant growth inhibition, active compounds read high
# Summary of the method: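 Measured: inhibition of mgt1 yeast growth by compound, normalized to vehicle-treated cultures.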
# [4] = NCI Yeast Anticancer Drug Screen. Data for the rad50 strain (AID 155);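 note: 0% = growth of vehicle-only cultures of the same strain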; conditions: S. cerevisiae rad50 strain growth inhibition, active compounds read high
# Summary of the method: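 Growth of the mutant yeast was measured after compound exposure and referenced to vehicle-treated cultures.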
# [5] = NCI Yeast Anticancer Drug Screen. Data for the mec2-1 strain (AID 157); conditions: S. cerevisiae mec2-1 strain, active compounds read high
# Summary of the method: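 Using mec2-1 yeast: add compound, measure growth, express inhibition versus vehicle-treated cultures.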
# [6] = NCI Yeast Anticancer Drug Screen. Data for the rad14 strain (AID 159);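 note: 0% = growth of vehicle-treated control cultures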; conditions: S. cerevisiae rad14 strain growth inhibition, active compounds read high
# Summary of the method: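 Here, inhibition of yeast growth was measured after compound exposure, using a strain with a genetic defect in DNA damage repair and vehicle-treated cultures as the reference.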
# [7] = NCI Yeast Anticancer Drug Screen. Data for the sgs1 mgt1 strain (AID 161);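 note: 0% = growth of cultures given vehicle only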; conditions: S. cerevisiae sgs1 mgt1 strain, active compounds read high
# Summary of the method: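 This yeast growth screen uses a strain with defined DNA-repair lesions; compound-treated growth is compared with vehicle-treated growth.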
# [8] = NCI Yeast Anticancer Drug Screen. Data for the CLN2oe strain (AID 163);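 note: 0% = growth of vehicle-only control cultures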; conditions: S. cerevisiae CLN2oe strain, active compounds read high
# Summary of the method: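 Whole-cell yeast growth assay. A strain engineered for altered cell-cycle control received compound, and inhibition relative to vehicle-treated cultures was recorded.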
# [9] = NCI Yeast Anticancer Drug Screen. Data for the bub3 strain (AID 167); conditions: S. cerevisiae bub3 mutant strain, active compounds read high
# Summary of the method: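 Whole-cell yeast assay. The mutant strain was incubated with compounds, and growth inhibition was determined by comparison with vehicle-treated cells.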
# [10] = NCI Yeast Anticancer Drug Screen. Data for the wt2 strain (AID 169);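 note: 0% = growth of vehicle-treated yeast cultures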; conditions: S. cerevisiae wt2 strain growth inhibition, active compounds read high
# Summary of the method: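 Treated yeast vs. vehicle-treated yeast: growth inhibition determined.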
# [11] = NCI Yeast Anticancer Drug Screen. Data for the mlh1 strain (AID 171);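 note: 0% = growth of vehicle-treated control cultures of the same strain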; conditions: S. cerevisiae mlh1 strain growth inhibition, active compounds read high
# Summary of the method: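 A yeast strain with a defined genetic lesion serves as the test organism. Cultures receive compound or vehicle, and growth is measured.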
# [12] = NCI Yeast Anticancer Drug Screen. Data for the sgs1 strain (AID 173);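 note: 0% = growth of vehicle-only control cultures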; conditions: S. cerevisiae sgs1 mutant, active compounds read high
# Summary of the method: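 A genetically defined yeast mutant is incubated with the test compound, and its growth is compared to that of the same strain given vehicle.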
# [13] = NCI Yeast Anticancer Drug Screen. Data for the mlh1 rad18 strain (AID 175); conditions: S. cerevisiae mlh1 rad18 strain growth inhibition, active compounds read high
# Summary of the method: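 Steps: expose repair-defective yeast to compound; measure growth; express inhibition against vehicle-treated controls.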
# [14] = NCI Yeast Anticancer Drug Screen. Data for the rad18 strain (AID 177); conditions: S. cerevisiae rad18 mutant growth inhibition, active compounds read high
# Summary of the method: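 Measured value is growth inhibition of a yeast strain bearing a DNA repair alteration, referenced to vehicle-treated cells.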
# [15] = NCI Yeast Anticancer Drug Screen. Data for the cln2 rad14 strain (AID 165);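 note: 0% = growth equal to vehicle treated cultures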; conditions: S. cerevisiae cln2 rad14 strain, active compounds read high
# Summary of the method: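 Yeast strain cln2 rad14, bearing defects in cell cycle control and DNA repair, serves as the test system; values reflect growth inhibition compared with vehicle.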
# [16] = at 5.0 µM (retest, dose inferred, filed as 0.5)
# [17] = at 50.0 µM (retest, dose inferred, filed as 5.0)
smiles,measurement,setting,value
CCOC(=O)C1N=[N+](c2ccccc2)C(=O)/C1=C\n1c(=S)[nH]c2ccc([N+](=O)[O-])cc21 (stereo not given),growth inhibition,[1]; at 1.2 µM,0%
same,growth inhibition,[1]; at 3.7 µM,1%
same,growth inhibition,[1]; at 11.0 µM,2%
same,growth inhibition,[1]; at 33.0 µM,0%
same,growth inhibition,[1]; at 100.0 µM,9%
same,growth inhibition,[2]; at 1.2 µM,1%
same,growth inhibition,[2]; at 3.7 µM,3%
same,growth inhibition,[2]; at 11.0 µM,2%
same,growth inhibition,[2]; at 33.0 µM,3%
same,growth inhibition,[2]; at 100.0 µM,6%
same,growth inhibition,[3]; at 1.2 µM,-1%
same,growth inhibition,[3]; at 3.7 µM,-1%
same,growth inhibition,[3]; at 11.0 µM,0%
same,growth inhibition,[3]; at 33.0 µM,-11%
same,growth inhibition,[3]; at 100.0 µM,5%
same,growth inhibition,[4]; at 1.2 µM,-6%
same,growth inhibition,[4]; at 3.7 µM,-14%
same,growth inhibition,[4]; [16],21%
same,growth inhibition,[4]; at 11.0 µM,-18%
same,growth inhibition,[4]; at 33.0 µM,3%
same,growth inhibition,[4]; [17],94% (active)
same,growth inhibition,[4]; at 50.0 µM,5.15%
same,growth inhibition,[4]; at 100.0 µM,7%
same,growth inhibition,[5]; at 1.2 µM,1%
same,growth inhibition,[5]; at 3.7 µM,1%
same,growth inhibition,[5]; [16],13%
same,growth inhibition,[5]; at 11.0 µM,2%
same,growth inhibition,[5]; at 33.0 µM,7%
same,growth inhibition,[5]; [17],96% (active)
same,growth inhibition,[5]; at 50.0 µM,17.2%
same,growth inhibition,[5]; at 100.0 µM,9%
same,growth inhibition,[6]; at 1.2 µM,0%
same,growth inhibition,[6]; at 3.7 µM,-2%
same,growth inhibition,[6]; at 11.0 µM,1%
same,growth inhibition,[6]; at 33.0 µM,2%
same,growth inhibition,[6]; at 100.0 µM,8%
same,growth inhibition,[7]; [16],-4%
same,growth inhibition,[7]; [17],63%
same,growth inhibition,[7]; at 50.0 µM,19.9%
same,growth inhibition,[8]; at 1.2 µM,1%
same,growth inhibition,[8]; at 3.7 µM,-1%
same,growth inhibition,[8]; at 11.0 µM,-1%
same,growth inhibition,[8]; at 33.0 µM,4%
same,growth inhibition,[8]; at 100.0 µM,3%
same,growth inhibition,[9]; at 1.2 µM,-7%
same,growth inhibition,[9]; at 3.7 µM,1%
same,growth inhibition,[9]; [16],97% (active)
same,growth inhibition,[9]; at 11.0 µM,1%
same,growth inhibition,[9]; at 33.0 µM,3%
same,growth inhibition,[9]; [17],99% (active)
same,growth inhibition,[9]; at 50.0 µM,20.8%
same,growth inhibition,[9]; at 100.0 µM,3%
same,growth inhibition,[10]; at 1.2 µM,0%
same,growth inhibition,[10]; at 3.7 µM,0%
same,growth inhibition,[10]; at 11.0 µM,-1%
same,growth inhibition,[10]; at 33.0 µM,1%
same,growth inhibition,[10]; at 100.0 µM,3%
same,growth inhibition,[11]; at 1.2 µM,0%
same,growth inhibition,[11]; at 3.7 µM,1%
same,growth inhibition,[11]; at 11.0 µM,2%
same,growth inhibition,[11]; at 33.0 µM,4%
same,growth inhibition,[11]; at 100.0 µM,8%
same,growth inhibition,[12]; at 1.2 µM,0%
same,growth inhibition,[12]; at 3.7 µM,1%
same,growth inhibition,[12]; at 11.0 µM,-9%
same,growth inhibition,[12]; at 33.0 µM,8%
same,growth inhibition,[12]; at 100.0 µM,16%
same,growth inhibition,[13]; [16],24%
same,growth inhibition,[13]; [17],94% (active)
same,growth inhibition,[13]; at 50.0 µM,5.05%
same,growth inhibition,[14]; at 1.2 µM,-2%
same,growth inhibition,[14]; at 3.7 µM,1%
same,growth inhibition,[14]; at 11.0 µM,3%
same,growth inhibition,[14]; at 33.0 µM,7%
same,growth inhibition,[14]; at 100.0 µM,15%
O=[N+]([O-])c1ccc2c(c1)/C(=N/N=C1c3ccccc3Cc3ccccc31)c1cc([N+](=O)[O-])cc([N+](=O)[O-])c1-2,growth inhibition,[1]; at 1.2 µM,9%
same,growth inhibition,[1]; at 3.7 µM,32%
same,growth inhibition,[1]; at 11.0 µM,91% (active)
same,growth inhibition,[1]; at 33.0 µM,98% (active)
same,growth inhibition,[1]; at 100.0 µM,96% (active)
same,growth inhibition,[2]; at 1.2 µM,-19%
same,growth inhibition,[2]; at 3.7 µM,21%
same,growth inhibition,[2]; at 11.0 µM,99% (active)
same,growth inhibition,[2]; at 33.0 µM,99% (active)
same,growth inhibition,[2]; at 100.0 µM,97% (active)
same,growth inhibition,[4]; at 1.2 µM,-10%
same,growth inhibition,[4]; at 3.7 µM,60%
same,growth inhibition,[4]; [16],9%
same,growth inhibition,[4]; at 11.0 µM,96% (active)
same,growth inhibition,[4]; at 33.0 µM,98% (active)
same,growth inhibition,[4]; [17],96% (active)
same,growth inhibition,[4]; at 50.0 µM,82.7% (active)
same,growth inhibition,[4]; at 100.0 µM,94% (active)
same,growth inhibition,[5]; at 1.2 µM,16%
same,growth inhibition,[5]; at 3.7 µM,78% (active)
same,growth inhibition,[5]; [16],24%
same,growth inhibition,[5]; at 11.0 µM,99% (active)
same,growth inhibition,[5]; at 33.0 µM,98% (active)
same,growth inhibition,[5]; [17],96% (active)
same,growth inhibition,[5]; at 50.0 µM,81.5% (active)
same,growth inhibition,[5]; at 100.0 µM,95% (active)
same,growth inhibition,[6]; at 1.2 µM,16%
same,growth inhibition,[6]; at 3.7 µM,53%
same,growth inhibition,[6]; at 11.0 µM,98% (active)
same,growth inhibition,[6]; at 33.0 µM,99% (active)
same,growth inhibition,[6]; at 100.0 µM,95% (active)
same,growth inhibition,[7]; [16],75% (active)
same,growth inhibition,[7]; [17],98% (active)
same,growth inhibition,[7]; at 50.0 µM,89.2% (active)
same,growth inhibition,[8]; at 1.2 µM,28%
same,growth inhibition,[8]; at 3.7 µM,50%
same,growth inhibition,[8]; at 11.0 µM,99% (active)
same,growth inhibition,[8]; at 33.0 µM,99% (active)
same,growth inhibition,[8]; at 100.0 µM,95% (active)
same,growth inhibition,[15]; [16],25%
same,growth inhibition,[15]; [17],97% (active)
same,growth inhibition,[15]; at 50.0 µM,85.8% (active)
same,growth inhibition,[9]; at 1.2 µM,4%
same,growth inhibition,[9]; at 3.7 µM,57%
same,growth inhibition,[9]; [16],63%
same,growth inhibition,[9]; at 11.0 µM,99% (active)
same,growth inhibition,[9]; at 33.0 µM,98% (active)
same,growth inhibition,[9]; [17],98% (active)
same,growth inhibition,[9]; at 50.0 µM,85.9% (active)
same,growth inhibition,[9]; at 100.0 µM,91% (active)
same,growth inhibition,[10]; at 1.2 µM,15%
same,growth inhibition,[10]; at 3.7 µM,41%
same,growth inhibition,[10]; at 11.0 µM,98% (active)
same,growth inhibition,[10]; at 33.0 µM,98% (active)
same,growth inhibition,[10]; at 100.0 µM,94% (active)
same,growth inhibition,[11]; at 1.2 µM,15%
same,growth inhibition,[11]; at 3.7 µM,50%
same,growth inhibition,[11]; at 11.0 µM,99% (active)
same,growth inhibition,[11]; at 33.0 µM,98% (active)
same,growth inhibition,[11]; at 100.0 µM,93% (active)
same,growth inhibition,[12]; at 1.2 µM,18%
same,growth inhibition,[12]; at 3.7 µM,64%
same,growth inhibition,[12]; at 11.0 µM,99% (active)
same,growth inhibition,[12]; at 33.0 µM,99% (active)
same,growth inhibition,[12]; at 100.0 µM,95% (active)
same,growth inhibition,[14]; at 1.2 µM,50%
same,growth inhibition,[14]; at 3.7 µM,81% (active)
same,growth inhibition,[14]; at 11.0 µM,97% (active)
same,growth inhibition,[14]; at 33.0 µM,97% (active)
same,growth inhibition,[14]; at 100.0 µM,94% (active)
